Molecules are shown by their SMILES. Results filed as inconclusive are left out. Calls of active or inactive are those of the source. Unless noted, the call rests on the fitted dose curve; in most records, active means well fitted curve in the direction sought with a large enough effect; inconclusive means small, poorly fitted or top-dose-only effect, or another doubt; inactive means no such curve, though single readings can be large; an effect the other way counts as inactive or inconclusive.

This passage reports Potency and outcome results from PubChem BioAssay (NCATS).

Experiment [1] can be described thus: qHTS for compounds that reverse cellular toxicity of Amyloid beta (A-beta) peptide in yeast: LOPAC Validation Assay (AID 720559). Conditions: Potency: rescue of growth toxicity. The essentials:
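Activity is expressed relative to DMSO and an equimolar ferric chloride/clioquinol mix. Compounds were pinned into medium with A-beta-expressing yeast, grown 48 hr at 30 C, then read by absorbance at 600 nm.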
(Quantitative high-throughput screening tests each substance at several concentrations.)

Experiment [2] can be described thus: qHTS for Activators of Parkin Expression: LOPAC Validation Assay (NLuc Reporter) (AID 720572; further: potency means the concentration at half of the fitted maximal effect). In a few lines: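 Neuronal cells with a Parkin promoter-driven FLuc/NLuc coincidence reporter were treated 24 h at 37 C in 7-point dose response (LOPAC). NLuc luminescence read after FLuc; signals normalized to DMSO and positive control (100%).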
Experiment [3] is described as follows: qHTS for Activators of Parkin Expression: LOPAC Validation Assay (FLuc Reporter) (AID 720573). In a few lines: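 A neuronal cell line harbouring FLuc and NLuc reporters behind the Parkin promoter was exposed to compounds for 24 h. Firefly luciferase signal, measured after 10 min with detection reagent, was scaled to DMSO and positive-control wells.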
In experiment [4] the target is T1, Hexokinase-4 (Homo sapiens) + Glucokinase regulatory protein (Homo sapiens) (UniProt P35557+Q14397). The experiment in a line: qHTS assay for inhibitors of recombinant human GCK-GKRP interaction: Diaphorase-coupled assay (AID 743205). The essentials:
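Inhibitors of the GCK–GKRP complex relieve GKRP suppression of GCK, detected through a G6PDH–diaphorase cascade reducing resazurin. Human GST-GCK and FLAG-GKRP are used at 10 nM with 5 mM glucose and 0.4 mM ATP.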

The target of experiment [5] is T1, Hexokinase-4 (Homo sapiens) + Glucokinase regulatory protein (Homo sapiens). The experiment can be described thus: qHTS assay for inhibitors of recombinant human GCK-GKRP interaction: HTRF assay (AID 743207). The essentials:
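Steps: dispense GCK–GKRP complex (5 nM each, GST- and FLAG-tagged) with 2 uM S6P; pin in compounds; add XL665/Eu-cryptate-labelled antibodies; incubate 60 min at room temperature; read time-resolved FRET at 665 and 615 nm.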

For experiment [6] the target is unchanged. The experiment can be described thus: qHTS assay for inhibitors of recombinant human GCK-GKRP interaction: ADP-Glo assay (AID 743206). The essentials:
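GST-GCK and FLAG-GKRP (15 nM each in the dispensed mix, with 2 uM S6P) react with 0.4 mM ATP and 5 mM glucose (final) in Hepes pH 7.6 for 60 min at room temperature. ADP is measured by ADP-Glo luminescence.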

Experiment [7] can be described thus: qHTS assay for small molecule agonists of the antioxidant response element (ARE) signaling pathway measured by Nrf2-dependant transcriptional activity (AID 720636; active means well fitted curve in the direction sought with a large enough effect in the repeat runs; an effect the other way counts as inactive or inconclusive; further: potency means the concentration at half of the fitted maximal effect). In a few lines:
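ARE-luc HepG2 cells carrying an Nrf2-responsive luciferase reporter were plated in medium with 1% dialyzed FBS, left 6 hr at 37 C to attach, then exposed to compound for 16 hr. Luciferase luminescence was read after ONE-Glo addition.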

T1 sequence (P35557 whole entry, looked up): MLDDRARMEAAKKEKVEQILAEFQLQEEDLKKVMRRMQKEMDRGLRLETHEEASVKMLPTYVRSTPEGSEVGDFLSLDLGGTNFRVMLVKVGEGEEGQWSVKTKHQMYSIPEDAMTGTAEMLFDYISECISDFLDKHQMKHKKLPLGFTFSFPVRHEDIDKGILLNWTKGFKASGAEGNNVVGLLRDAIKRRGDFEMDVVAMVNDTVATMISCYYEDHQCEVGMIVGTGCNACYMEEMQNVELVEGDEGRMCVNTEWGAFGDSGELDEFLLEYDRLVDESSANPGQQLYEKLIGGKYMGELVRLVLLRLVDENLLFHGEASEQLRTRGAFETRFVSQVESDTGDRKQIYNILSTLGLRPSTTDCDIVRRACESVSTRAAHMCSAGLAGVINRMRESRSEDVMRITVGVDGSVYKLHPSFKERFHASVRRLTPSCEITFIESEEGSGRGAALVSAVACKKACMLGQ
T1 sequence (Q14397 whole entry, looked up): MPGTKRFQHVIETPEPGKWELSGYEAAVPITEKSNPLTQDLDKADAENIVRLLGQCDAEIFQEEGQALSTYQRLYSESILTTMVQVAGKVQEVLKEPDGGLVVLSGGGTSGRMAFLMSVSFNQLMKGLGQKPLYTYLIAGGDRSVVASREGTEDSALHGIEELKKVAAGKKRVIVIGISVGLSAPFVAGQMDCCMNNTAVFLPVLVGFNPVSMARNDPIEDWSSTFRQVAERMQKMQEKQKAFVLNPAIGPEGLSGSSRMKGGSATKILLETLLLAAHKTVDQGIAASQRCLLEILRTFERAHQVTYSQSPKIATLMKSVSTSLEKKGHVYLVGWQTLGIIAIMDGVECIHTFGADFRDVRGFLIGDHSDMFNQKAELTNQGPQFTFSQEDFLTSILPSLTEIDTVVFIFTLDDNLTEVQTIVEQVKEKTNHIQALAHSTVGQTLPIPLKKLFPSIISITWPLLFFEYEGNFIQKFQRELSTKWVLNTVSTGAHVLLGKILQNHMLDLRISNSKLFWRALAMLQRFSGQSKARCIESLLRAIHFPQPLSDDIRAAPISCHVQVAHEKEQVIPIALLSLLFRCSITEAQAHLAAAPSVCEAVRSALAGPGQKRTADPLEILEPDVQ

With `C=CC(N)CCC(=O)O` (stereo not given), the Potency entry in experiment [1], in experiment [2], in experiment [3] and in experiment [5] was “inactive” in each case. The result in experiment [4] was inactive.
Take `N#C/C(=C\c1ccc(O)c(O)c1)C(=O)NCCCc1ccccc1`: the Potency entry in experiment [1], in experiment [2], in experiment [3], in experiment [6] and in experiment [5] was “inactive” throughout. Further, in experiment [4], the outcome was inactive.
Consider `Clc1ccc(N2CCN(Cc3c[nH]c4ncccc34)CC2)cc1`, for which the Potency entry in experiment [1], in experiment [2], in experiment [3], in experiment [6] and in experiment [5] was “inactive” in each case. In addition, in experiment [4], the outcome was inactive.
On to `N#C/C(=C\c1ccc(-c2cc(Cl)ccc2Cl)o1)C(=O)Nc1cccc2ncccc12`, for which the Potency entry in experiment [1], in experiment [2], in experiment [3], in experiment [6] and in experiment [5] was “inactive” each time.
In the case of `CN1C2CCC1CC(OC(=O)C(O)c1ccccc1)C2` (stereo not given), the Potency result in experiment [1], in experiment [2], in experiment [3], in experiment [6] and in experiment [5] was “inactive” throughout. The outcome in experiment [4] was inactive.
With `O=C(O)CC1CCCc2ccccc2C1O` (stereo not given), the Potency entry in experiment [1], in experiment [2], in experiment [3], in experiment [6] and in experiment [5] was “inactive” throughout. For the same molecule, the outcome in experiment [4] was inactive.
On to `CCCn1c(=O)c2[nH]c(-c3ccc(OCC(=O)NCCN)cc3)nc2n(CCC)c1=O`, for which the Potency entry in experiment [1], in experiment [2], in experiment [3] and in experiment [5] was “inactive” each time. For the same molecule, in experiment [4], the result was inactive.
In the case of `NC(=O)C(=O)O`, the Potency entry in experiment [1], in experiment [2], in experiment [3], in experiment [6] and in experiment [5] was “inactive” throughout. The result in experiment [4] was inactive.
As for `COc1ccccc1CNCCCCCCNCCCCCCCCNCCCCCCNCc1ccccc1OC`, the Potency result in experiment [1], in experiment [2], in experiment [3], in experiment [6] and in experiment [5] was “inactive” each time. In addition, the result in experiment [4] was inactive.
On to `NCCCCC(=O)O`, for which the Potency result in experiment [1], in experiment [2], in experiment [3], in experiment [6] and in experiment [5] was “inactive” throughout.
With `CC(C)CC(NP(=O)(O)O[C@@H]1O[C@@H](C)[C@H](O)[C@@H](O)[C@H]1O)C(=O)NC(Cc1c[nH]c2ccccc12)C(=O)O` (stereo not given in full), the Potency entry in experiment [1], in experiment [2], in experiment [3] and in experiment [6] was “inactive” throughout.
In the case of `O=C(Nc1ccccc1)c1cc([N+](=O)[O-])ccc1Cl`, the Potency entry in experiment [1], in experiment [2] and in experiment [5] was “inactive” throughout. Further, the Potency in experiment [7] was 3.06 µM (active). For the same molecule, the result in experiment [4] was inactive.
Take `NC[C@@H]1O[C@H](C23CC4CC(CC(C4)C2)C3)Cc2c1ccc(O)c2O`: the Potency entry in experiment [1], in experiment [2], in experiment [3], in experiment [6] and in experiment [5] was “inactive” in each case. In addition, the outcome in experiment [4] was inactive.
For the molecule `c1ccc(-c2ccccn2)nc1`, the Potency entry in experiment [1], in experiment [2], in experiment [3], in experiment [6] and in experiment [5] was “inactive” in each case. Further, the result in experiment [4] was inactive.
Turning to `CC(=O)SCC[N+](C)(C)C`, the Potency entry in experiment [1], in experiment [2], in experiment [3], in experiment [6] and in experiment [5] was “inactive” in each case. The outcome in experiment [4] was inactive.
As to `S=C(S)OC1CC2CC1C1CCCC21` (stereo not given), the Potency entry in experiment [1], in experiment [2], in experiment [3], in experiment [6] and in experiment [5] was “inactive” each time. Further, in experiment [4], the result was inactive.
Turning to `CCCCC#Cc1nc(NC)c2ncn([C@@H]3O[C@H](CO)[C@@H](O)[C@H]3O)c2n1`, the Potency result in experiment [1], in experiment [2], in experiment [3], in experiment [6] and in experiment [5] was “inactive” in each case.
In the case of `O=C(O)CNC(=O)C(CS)Cc1ccccc1` (stereo not given), the Potency result in experiment [1], in experiment [2], in experiment [3], in experiment [6] and in experiment [5] was “inactive” each time. For the same molecule, in experiment [4], the outcome was inactive.
Turning to `CCOC(=O)C1=C(C)NC(C)=C(C(=O)OCC)C1c1c(F)c(F)c(F)c(F)c1F`, the Potency result in experiment [1], in experiment [3] and in experiment [5] was “inactive” throughout. Moreover, the Potency in experiment [2] is 4.11 µM (active). For the same molecule, the result in experiment [4] was inactive.
As to `NC[C@H]1O[C@@H](n2cnc3c(N)ncnc32)[C@H](O)[C@@H]1O`, the Potency entry in experiment [1], in experiment [2], in experiment [3], in experiment [6] and in experiment [5] was “inactive” each time.
Turning to `C=C[C@H]1CN2CC[C@@H]1C[C@@H]2[C@@H](O)c1ccnc2ccc(OC)cc12`, the Potency entry in experiment [1], in experiment [2], in experiment [3], in experiment [6] and in experiment [5] was “inactive” throughout.
As for `COc1cc(C(O)CO)ccc1OS(=O)(=O)O` (stereo not given), the Potency entry in experiment [1], in experiment [2], in experiment [3] and in experiment [5] was “inactive” in each case. Also, in experiment [4], the result was inactive.
Consider `NO`, for which the Potency result in experiment [2], in experiment [3], in experiment [6] and in experiment [5] was “inactive” each time. In addition, the outcome in experiment [4] was inactive.
As for `CN=c1nc(-c2ccccc2)n(-c2ccccc2)s1`, the Potency entry in experiment [2], in experiment [3], in experiment [6] and in experiment [5] was “inactive” throughout. Also, the result in experiment [4] was inactive.
In the case of `O=C(O)[C@@H]1C[C@H](C(=O)O)N1`, the Potency entry in experiment [2], in experiment [3], in experiment [6] and in experiment [5] was “inactive” in each case. In experiment [4], the result was inactive.
Take `Brc1c(Br)c(Br)c2n[nH]nc2c1Br`: the Potency result in experiment [2], in experiment [3] and in experiment [5] was “inactive” in each case. Moreover, the outcome in experiment [4] was inactive.
As for `CCCCCCCC/C=C\CCCCCCCC(=O)NCCO`, the Potency entry in experiment [1], in experiment [2] and in experiment [5] was “inactive” throughout.
Consider `CCN(CC)c1ncnc2c1ncn2[C@@H]1O[C@H](COP(=O)(O)OP(=O)(O)C(Br)(Br)P(=O)(O)O)[C@@H](O)[C@H]1O`, for which the Potency entry in experiment [1], in experiment [2], in experiment [6] and in experiment [5] was “inactive” in each case. The outcome in experiment [4] was inactive.
On to `NC(N)=NC(=O)c1nc(Cl)c(N2CCCCCC2)nc1N`, for which the Potency entry in experiment [1], in experiment [6] and in experiment [5] was “inactive” in each case. The outcome in experiment [4] was inactive.
Consider `CNCC[C@H](Oc1ccc(C(F)(F)F)cc1)c1ccccc1`, for which the Potency entry in experiment [1], in experiment [2] and in experiment [5] was “inactive” each time. In addition, in experiment [4], the outcome was inactive.
Regarding `Nc1ncnc2c1ncn2[C@@H]1O[C@H](COP(=O)(O)CP(=O)(O)OP(=O)(O)O)[C@@H](O)[C@H]1O`, the Potency result in experiment [2], in experiment [3], in experiment [6] and in experiment [5] was “inactive” throughout. Further, the result in experiment [4] was inactive.
As to `Fc1ccc(C(OCCCc2cnc[nH]2)c2ccc(F)cc2)cc1`, the Potency result in experiment [2], in experiment [3], in experiment [6] and in experiment [5] was “inactive” throughout. Further, the outcome in experiment [4] was inactive.
